Reference: PubChem BioAssay (Tox21)
Records with an inconclusive call do not appear. Entries that show only a call come without a potency. Activity calls are given as the source filed them. Unless noted, calls come from the whole dose curve; as a rule, active = well fitted curve in the direction sought with a large enough effect in the repeat runs; inconclusive = weak or mixed curves; inactive = no such curve, though single readings can be large; an effect the other way counts as inactive or inconclusive.

Tests used:
[1] = A CellTox Green Cytotoxicity Assay to monitor cytotoxicity in HepG2 cells - 8 hour (AID 1224890); note: nearly all actives have a fitted effect of over 45% in size
In short: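 Real-time, homogeneous cytotoxicity readout: dead-cell DNA staining by CellTox Green in HepG2 monolayers, fluorescence measured at timed intervals up to 40 h of continuous compound exposure.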

[2] = qHTS assay to identify small molecule antagonists of the estrogen receptor alpha (ER-alpha) signaling pathway using the BG1 cell line in the presence of 0.1 nM 17-beta-estradiol - cell viability counter screen (AID 1259241); note: nearly all actives have a fitted effect of over 40% in size
In short: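 Cytotoxicity counter-screen: live-cell protease activity measured by fluorescence (30 min reagent step) in the same wells. Cells were VM7Luc4E2 with endogenous ER-alpha and ERE-driven luciferase, treated 22 hr at 37C alongside 0.1 nM 17beta-estradiol final.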

[3] = qHTS assay to identify small molecule antagonists of the androgen receptor (AR) signaling pathway using the MDA cell line in the presence of 0.5 nM R1881 - cell viability counter screen (AID 1259242); note: nearly all actives have a fitted effect of over 45% in size
In short: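 Cytotoxicity toward MDA-kb2 cells is measured by CellTiter-Fluor live-cell protease fluorescence after 16 hr compound exposure at 37C in the presence of 0.5 nM R1881 stimulator.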

[4] = molecular target: Androgen receptor (Homo sapiens) (UniProt P10275); assay: qHTS assay to identify small molecule antagonists of the androgen receptor (AR) signaling pathway using the MDA cell line in the presence of 0.5 nM R1881 (AID 1259243); note: nearly all actives have a fitted effect of over 50% in size
In short: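 Steps: seed MDA-kb2 cells, incubate 5 hr at 37C; pin-transfer compounds in DMSO; add R1881 to 0.5 nM final; incubate 16 hr; add ONE-Glo, wait 30 min at room temperature; read luminescence.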

[5] = qHTS assay to identify small molecule phospholipidosis (PLD) inducers (AID 1259344; active = well fitted curve in the direction sought with a large enough effect; an effect the other way counts as inactive or inconclusive)
In short: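 Quantitative HTS in HepG2: compound plus LipidTOX Red dye for 24 h, paraformaldehyde fixation with Hoechst 33342, widefield high-content imaging; amiodarone as positive and DMSO as negative control.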

[6] = qHTS assay to identify small molecule HDAC inhibitors (AID 1259364); note: top concentration of the series differs between compounds; nearly all actives have a fitted effect of over 45% in size
In short: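 Homogeneous cell-based luminescent assay of endogenous class I/II HDAC activity; HCT-116 cells, 2 h compound exposure, 30 min HDAC-Glo development at RT.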

[7] = qHTS assay to identify small molecule HDAC inhibitors - cell viability counter screen (AID 1259365); note: series mostly up to about 92 µM; nearly all actives have a fitted effect of over 50% in size
In short: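 CellTiter-Glo luminescence (30 min, room temperature) reported viability after a 2 h compound exposure at 37 C. Cells: wild-type HCT-116, 1,500 per well, seeded the night before.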

[8] = qHTS assay to identify small molecule agonists of the sonic hedgehog signaling (Shh) pathway - cell viability counter screen (AID 1259366); note: nearly all actives have a fitted effect of over 50% in size
In short: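 Cytotoxicity counter screen: CellTiter-Fluor reagent added after 23 h compound exposure, then 1 h at 37C and fluorescence read. Cells were 3T3 Gli1-Luc, seeded 2,000 per well and dosed 4 h post-plating.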

[9] = qHTS assay to identify small molecule antagonists of the sonic hedgehog signaling (Shh) pathway - cell viability counter screen (AID 1259367); note: nearly all actives have a fitted effect of over 55% in size
In short: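 Seed 3T3 Gli1-Luc cells at 2,000 per well; incubate 4 hr; add compound in DMSO, then conditioned medium; incubate at 37C with 5% CO2; add CellTiter-Fluor after 23 hr; read fluorescence 1 hr later.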

[10] = molecular target: Estrogen receptor beta (Homo sapiens) (UniProt Q92731); assay: qHTS assay to identify small molecule agonists of the estrogen receptor beta (ER-beta) signaling pathway (AID 1259377; active = well fitted activation curve with a large enough effect in the signal ratio in the repeat runs, not every such curve was filed as active; the % refers to the signal ratio)
In short: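 Ratiometric beta-lactamase FRET read-out came after 2 h substrate loading at room temperature. It followed 16 h compound treatment at 37C of GripTite HEK293T cells carrying a UAS-bla reporter, plated in 2% charcoal-stripped FBS medium.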

[11] = qHTS assay to identify small molecule agonists of the androgen receptor (AR) signaling pathway in the presence of an antagonist - cell viability counter screen (AID 1259379);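 note: MDA-kb2 human breast cancer cells carrying an MMTV luciferase reporter; series mostly up to about 92 µM; nearly all actives have a fitted effect of over 25% in size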
In short: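 Fluorescence from CellTiter-Fluor, added after 15 hr and read 1 hr later, gave cell viability. Cells were MDA-kb2 exposed to compounds (15 concentrations) in the presence of 3.0uM nilutamide at 37C, 0% CO2.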

[12] = qHTS assay to identify small molecule agonists of the estrogen receptor beta (ER-beta) signaling pathway - cell viability counter screen (AID 1259380); note: nearly all actives have a fitted effect of over 30% in size
In short: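 Same-well viability counter screen. Cells: ER-beta-UAS-bla HEK293T, plated 6 hr before compound, in 2% charcoal-stripped FBS. Compound exposure 16 hr, 37C; viability by CellTiter-Glo luminescence after 30 min at room temperature.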

[13] = molecular target: Androgen receptor (Homo sapiens) (UniProt P10275); assay: qHTS assay to identify small molecule agonists of the androgen receptor (AR) signaling pathway in the presence of an antagonist (AID 1259381; calls by dose curve; note: nearly all actives have a fitted effect of over 15% in size; note: potency is the fitted concentration of half-maximal effect)
In short: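 Cells are MDA-kb2 (human breast carcinoma, MMTV-luc, AR/GR responsive). Nilutamide is present at 3.0uM final throughout; compounds are added at 15 concentrations and incubated 16hr at 37C before ONE-Glo luminescence detection.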

[14] = qHTS assay to identify small molecule antagonists of the estrogen receptor beta (ER-beta) signaling pathway - cell viability counter screen (AID 1259382); note: series mostly up to about 92 µM; nearly all actives have a fitted effect of over 55% in size
In short: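 Following a 6 hr plating period, HEK293T cells carrying a UAS-driven beta-lactamase reporter under ER-beta control received compounds and 1nM E2 (final). After 16 hr at 37C and 2 hr substrate loading, CellTiter-Glo luminescence indicated viability.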

[15] = molecular target: Estrogen receptor (Homo sapiens) (UniProt P03372); assay: qHTS assay to identify small molecule antagonists of the estrogen receptor alpha (ER-alpha) signaling pathway using the BG1 cell line in the presence of 0.1 nM 17-beta-estradiol (AID 1259244); note: nearly all actives have a fitted effect of over 50% in size
In short: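 After 5 days in hormone-depleted medium (charcoal-stripped serum, no phenol red), VM7Luc4E2 cells were seeded, incubated 24 h, then co-treated with compound and 0.1 nM (final) estradiol for 22 h before luminescence detection.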

[16] = qHTS assay to identify small molecule antagonists of the sonic hedgehog signaling (Shh) pathway (AID 1259369; calls by dose curve; note: nearly all actives have a fitted effect of over 45% in size)
In short: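 Inhibition of Shh signalling is measured as reduced Gli1-response-element firefly luciferase output in an NIH/3T3-derived stable reporter clone stimulated with conditioned medium for 24hr.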

[17] = molecular target: Estrogen receptor beta (Homo sapiens) (UniProt Q92731); assay: qHTS assay to identify small molecule antagonists of the estrogen receptor beta (ER-beta) signaling pathway (AID 1259378; active = well fitted inhibition curve with a large enough effect in the signal ratio in the repeat runs, not every such curve was filed as active; the % refers to the signal ratio)
In short: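 ER-beta-UAS-bla HEK293T cells in 2% charcoal-stripped FBS medium treated with compound plus 1nM final 17-beta-estradiol for 16 hr at 37C. Beta-lactamase reporter read by FRET substrate fluorescence after 2 hours at room temperature.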

[18] = molecular target: Estrogen receptor (Homo sapiens) (UniProt P03372); assay: qHTS assay to identify small molecule agonists of the estrogen receptor alpha (ER-alpha) signaling pathway in the presence of an antagonist (AID 1259383; calls by dose curve; note: top concentration of the series differs between compounds; nearly all actives have a fitted effect of over 15% in size)
In short: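 Cells are hormone-deprived for 5 days (charcoal-stripped FBS, no phenol red), plated for 24hr, spiked with 10.0nM ICI-182,780, then dosed at 15 concentrations. After 22hr at 37C, ONE-Glo luminescence reports ERE-luciferase activity.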

[19] = qHTS assay to identify small molecule agonists or antagonists of the thyroid stimulating hormone receptor (TSHR) signaling pathway - wild type cell line counter screen (AID 1259384; calls by dose curve)
In short: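 Wild-type Hek293 cells, 800/well, 18 h at 37C, then compound with Ro20-1724 for 30 min RT. cAMP by HTRF (cAMP-d2/anti-cAMP cryptate), 1 h RT, fluorescence read. 15 concentrations, triplicates.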

[20] = qHTS assay to identify small molecule agonists of the sonic hedgehog signaling (Shh) pathway (AID 1259368; calls by dose curve;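 note: NIH/3T3-derived 3T3Gli1-Luc cells carrying a stable Gli1-driven firefly luciferase reporter; series mostly up to about 92 µM; nearly all actives have a fitted effect of over 15% in size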)
In short: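 Steps: seed 3T3 Gli1-Luc cells, incubate 4 hr at 37 C, pin-transfer compounds in DMSO alongside a positive control, incubate 24 hr, add luciferase detection reagent, wait 30 min at room temperature, read luminescence.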

Androgen receptor (Homo sapiens), sequence (P10275 whole entry, looked up): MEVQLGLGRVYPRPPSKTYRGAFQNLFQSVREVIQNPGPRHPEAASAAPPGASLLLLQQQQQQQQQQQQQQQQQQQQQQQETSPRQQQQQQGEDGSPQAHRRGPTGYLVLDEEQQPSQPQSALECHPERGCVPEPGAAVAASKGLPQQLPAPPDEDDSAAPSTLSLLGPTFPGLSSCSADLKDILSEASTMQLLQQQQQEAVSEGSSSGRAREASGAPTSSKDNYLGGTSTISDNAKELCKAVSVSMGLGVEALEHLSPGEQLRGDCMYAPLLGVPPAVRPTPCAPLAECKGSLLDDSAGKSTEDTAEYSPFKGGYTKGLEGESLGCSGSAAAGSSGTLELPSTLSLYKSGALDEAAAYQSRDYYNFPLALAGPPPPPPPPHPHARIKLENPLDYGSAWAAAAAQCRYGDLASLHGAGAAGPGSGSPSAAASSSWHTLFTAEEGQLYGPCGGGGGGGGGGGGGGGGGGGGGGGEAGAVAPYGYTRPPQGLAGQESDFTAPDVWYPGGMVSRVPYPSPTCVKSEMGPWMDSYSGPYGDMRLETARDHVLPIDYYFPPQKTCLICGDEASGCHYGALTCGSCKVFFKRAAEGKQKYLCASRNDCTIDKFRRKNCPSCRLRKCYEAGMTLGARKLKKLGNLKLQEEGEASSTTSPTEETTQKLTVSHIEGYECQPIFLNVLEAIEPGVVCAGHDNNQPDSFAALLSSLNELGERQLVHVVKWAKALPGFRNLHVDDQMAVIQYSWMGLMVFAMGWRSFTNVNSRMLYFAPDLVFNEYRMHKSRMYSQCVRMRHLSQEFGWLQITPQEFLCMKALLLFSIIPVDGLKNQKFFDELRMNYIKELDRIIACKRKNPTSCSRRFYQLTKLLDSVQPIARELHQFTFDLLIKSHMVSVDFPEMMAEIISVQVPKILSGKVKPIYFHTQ
Estrogen receptor (Homo sapiens), sequence (P03372 whole entry, looked up): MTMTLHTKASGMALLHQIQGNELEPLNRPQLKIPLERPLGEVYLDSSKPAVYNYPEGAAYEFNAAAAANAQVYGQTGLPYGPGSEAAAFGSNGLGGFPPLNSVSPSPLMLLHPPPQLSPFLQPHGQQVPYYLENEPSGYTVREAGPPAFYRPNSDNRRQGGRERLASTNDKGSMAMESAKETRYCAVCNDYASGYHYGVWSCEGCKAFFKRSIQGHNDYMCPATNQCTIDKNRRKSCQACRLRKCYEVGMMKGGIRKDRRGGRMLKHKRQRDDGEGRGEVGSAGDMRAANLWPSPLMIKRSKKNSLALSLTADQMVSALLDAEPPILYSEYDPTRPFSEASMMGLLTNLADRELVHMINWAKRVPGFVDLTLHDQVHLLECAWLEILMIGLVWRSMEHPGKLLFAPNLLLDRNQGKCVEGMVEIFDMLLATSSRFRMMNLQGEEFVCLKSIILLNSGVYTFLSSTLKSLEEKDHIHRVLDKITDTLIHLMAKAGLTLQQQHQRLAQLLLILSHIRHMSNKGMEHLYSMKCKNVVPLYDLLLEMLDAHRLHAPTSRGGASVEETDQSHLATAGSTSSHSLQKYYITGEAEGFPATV
Estrogen receptor beta (Homo sapiens), sequence (Q92731 whole entry, looked up): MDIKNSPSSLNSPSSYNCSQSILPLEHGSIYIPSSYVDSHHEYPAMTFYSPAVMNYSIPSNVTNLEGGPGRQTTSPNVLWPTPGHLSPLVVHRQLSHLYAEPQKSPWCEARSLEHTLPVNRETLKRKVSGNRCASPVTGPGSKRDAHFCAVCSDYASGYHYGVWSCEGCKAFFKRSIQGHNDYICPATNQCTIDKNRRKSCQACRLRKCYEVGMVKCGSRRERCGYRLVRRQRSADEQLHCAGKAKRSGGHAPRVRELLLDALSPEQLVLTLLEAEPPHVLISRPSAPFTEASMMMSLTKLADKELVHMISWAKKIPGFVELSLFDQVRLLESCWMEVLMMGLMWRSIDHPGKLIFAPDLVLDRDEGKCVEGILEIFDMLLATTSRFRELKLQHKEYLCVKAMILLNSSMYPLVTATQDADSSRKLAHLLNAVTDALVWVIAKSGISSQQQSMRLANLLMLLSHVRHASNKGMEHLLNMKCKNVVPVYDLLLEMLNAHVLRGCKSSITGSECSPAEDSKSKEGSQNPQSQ

| SMILES | Potency [1] | outcome [2] | Potency [3] | Potency [4] | Potency [5] | Potency [6] | outcome [7] | Potency [8] | Potency [9] | outcome [10] | Potency [11] | Potency [12] | Potency [13] | Potency [14] | outcome [15] | Potency [16] | outcome [17] | Potency [18] | outcome [19] | outcome [20] |
| --- | --- | --- | --- | --- | --- | --- | --- | --- | --- | --- | --- | --- | --- | --- | --- | --- | --- | --- | --- | --- |
| CN1CCN(c2cc3c(cc2F)c(=O)c(C(=O)O)cn3-c2ccc(F)cc2)CC1 | inactive | inactive | inactive | inactive | inactive | inactive | inactive | inactive | inactive | inactive | inactive | inactive | 26.6 µM (active) | inactive | – | – | – | – | – | – |
| CCn1nc(C(=O)O)c(=O)c2cc3c(cc21)OCO3 | inactive | inactive | inactive | inactive | inactive | inactive | inactive | inactive | inactive | inactive | inactive | inactive | inactive | inactive | inactive | inactive | inactive | inactive | inactive | – |
| O=C(O)COc1nn(Cc2ccccc2)c2ccccc12 | inactive | inactive | inactive | inactive | inactive | inactive | inactive | inactive | inactive | inactive | inactive | inactive | 33.5 µM (active) | – | inactive | – | inactive | inactive | – | inactive |
| CCOC(=O)c1c(C)n(C)c2ccc(O)cc12 | inactive | inactive | inactive | inactive | inactive | inactive | inactive | inactive | inactive | – | inactive | – | inactive | inactive | – | inactive | – | – | – | inactive |
| CCCCNC(=O)NCCCC | inactive | inactive | inactive | inactive | – | inactive | inactive | inactive | inactive | – | inactive | inactive | inactive | inactive | inactive | – | – | inactive | inactive | inactive |
| CCN1CCC[C@H]1CNC(=O)c1cc(S(N)(=O)=O)ccc1OC | inactive | inactive | inactive | inactive | inactive | – | inactive | inactive | inactive | inactive | inactive | inactive | – | inactive | – | inactive | inactive | – | inactive | inactive |
| CCCCOCCOCCOCc1cc2c(cc1CCC)OCO2 | inactive | inactive | inactive | inactive | inactive | inactive | inactive | inactive | inactive | inactive | inactive | inactive | inactive | inactive | – | – | inactive | – | inactive | inactive |
| O=C1CC2CC1C1CCCC21 (stereo not given) | inactive | inactive | inactive | inactive | – | – | inactive | inactive | inactive | inactive | inactive | inactive | 27.3 µM (active) | – | inactive | inactive | inactive | inactive | inactive | inactive |
